Laboratory results as given in PubChem BioAssay (EPA / NIEHS).
Activity calls are given as the source filed them. Rule for the calls: active = hit-call score of the fitted dose curve at least 0.9, where 1 is the maximum; inactive = score below 0.9.

Experiments:
Details in all cases: mRNA level, 48 h; actives raise or lower the signal
[1] = read-out: ABC Transporter (ABCC2), ABCC2 (gene 1244); experiment: LTEA_HepaRG_ABCC2: Life Technologies and Expression Analysis (LTEA) Assay for ABC Transporter (ABCC2) using HepaRG (AID 2283464)
Method in brief: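 HepaRG cells were plated 48 h, switched to serum-free induction medium, then exposed in duplicate for 48 h to 8 concentrations (top 100 uM, half-log steps, 0.5% DMSO). ABCC2 mRNA was measured by qRT-PCR normalized to ACTB/GAPDH/POLR2A; bidirectional fitting versus DMSO.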

[2] = read-out: Broad substrate specificity ATP-binding cassette transporter ABCG2 (Homo sapiens) (UniProt Q9UNQ0); experiment: LTEA_HepaRG_ABCG2: Life Technologies and Expression Analysis (LTEA) Assay for ABC Transporter (ABCG2) using HepaRG (AID 2283465)
Method in brief: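 Gene expression of ABCG2 in HepaRG liver cells is quantified by qRT-PCR following 48 h exposure across an eight-point series topping at 100 uM. Values come from bidirectional fitting relative to DMSO vehicle.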

[3] = read-out: ATP-citrate lyase (ACLY), ACLY (gene 47); experiment: LTEA_HepaRG_ACLY: Life Technologies and Expression Analysis (LTEA) Assay for ATP-citrate lyase (ACLY) using HepaRG (AID 2283466)
Method in brief: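 ACLY expression changes in human HepaRG liver cells are quantified by qRT-PCR after 48 h exposure to test chemicals (maximum 100 uM, half-log steps). Values are fitted in both directions relative to 0.5% DMSO vehicle.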

[4] = read-out: Peroxisomal acyl-coenzyme A oxidase 1 (ACOX1) gene, ACOX1 (gene 51); experiment: LTEA_HepaRG_ACOX1: Life Technologies and Expression Analysis (LTEA) Assay for Peroxisomal acyl-coenzyme A oxidase 1 (ACOX1) gene using HepaRG (AID 2283467)
Method in brief: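 Human HepaRG hepatic cultures, 48 h treatment with test chemicals up to 100 uM. ACOX1 expression read by qRT-PCR relative to 0.5% DMSO vehicle.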

[5] = read-out: Alkaline Phosphatase, Placental (ALPP) gene, ALPP (gene 250); experiment: LTEA_HepaRG_ALPP: Life Technologies and Expression Analysis (LTEA) Assay for Alkaline Phosphatase, Placental (ALPP) gene using HepaRG (AID 2283468)
Method in brief: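 Differentiated human HepaRG cells were plated and cultured 48 h, then exposed in duplicate for 48 h in serum-free induction medium to eight half-log concentrations from 100 uM in 0.5% DMSO. ALPP mRNA was measured by TaqMan qRT-PCR, normalized to ACTB, GAPDH, POLR2A.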

[6] = read-out: Bcl-2 (BAD) gene, BAD (gene 572); experiment: LTEA_HepaRG_BAD: Life Technologies and Expression Analysis (LTEA) Assay for Bcl-2 (BAD) gene using HepaRG (AID 2283469)
Method in brief: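 Activity values reflect up- or down-regulation of BAD mRNA in human HepaRG hepatic cells treated 48 h in serum-free medium, with eight-point half-log dosing capped at 100 uM and 0.5% DMSO vehicle.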

[7] = read-out: Bcl-2 (BAX) gene, BAX (gene 581); experiment: LTEA_HepaRG_BAX: Life Technologies and Expression Analysis (LTEA) Assay for Bcl-2 (BAX) gene using HepaRG (AID 2283470)
Method in brief: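 Gene expression measured by Fluidigm qRT-PCR with three housekeeping genes for normalisation. HepaRG cells, plated 48 h beforehand, treated 48 h at up to 100 uM (8-point, half-log) in 0.5% DMSO. Bidirectional fitting versus DMSO.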

[8] = read-out: adenosine kinase (ADK) gene, ADK (gene 132); experiment: LTEA_HepaRG_ADK: Life Technologies and Expression Analysis (LTEA) Assay for adenosine kinase (ADK) gene using HepaRG (AID 2283471)
Method in brief: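 HepaRG (human liver), 48 h chemical exposure, 8-pt half-log series, top 100 uM, 0.5% DMSO vehicle. Readout: ADK mRNA by qRT-PCR vs housekeeping genes; bidirectional curve fit relative to DMSO baseline.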

[9] = read-out: Alpha-fetoprotein (AFP) gene, AFP (gene 174); experiment: LTEA_HepaRG_AFP: Life Technologies and Expression Analysis (LTEA) Assay for Alpha-fetoprotein (AFP) gene using HepaRG (AID 2283472)
Method in brief: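 AFP transcript measured by TaqMan qRT-PCR with three housekeeping genes for normalization, after 48 h chemical treatment of HepaRG cells (top 100 uM, half-log steps, 0.5% DMSO). Gain or loss fitted against vehicle.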

[10] = read-out: BCL2L11 (gene 10018); experiment: LTEA_HepaRG_BCL2L11: Life Technologies and Expression Analysis (LTEA) Assay for Bcl-2 (BCL2L11) gene using HepaRG (AID 2283473)
Method in brief: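 Differentiated human HepaRG cells in serum-free induction medium were exposed in duplicate for 48 h to eight concentrations (top 100 uM, half-log steps, 0.5% DMSO). BCL2L11 mRNA was quantified by TaqMan qRT-PCR, normalized to ACTB/GAPDH/POLR2A, bidirectional fit versus DMSO.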

[11] = read-out: Apolipoprotein A-V (APOA5) gene, APOA5 (gene 116519); experiment: LTEA_HepaRG_APOA5: Life Technologies and Expression Analysis (LTEA) Assay for Apolipoprotein A-V (APOA5) gene using HepaRG (AID 2283474)
Method in brief: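 Differentiated human HepaRG cells were exposed in duplicate for 48 h to eight half-log concentrations from 100 uM in 0.5% DMSO. APOA5 mRNA was quantified by TaqMan qRT-PCR, normalized to ACTB, GAPDH and POLR2A, and fitted bidirectionally against DMSO.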

[12] = read-out: Apoptosis regulator Bcl-2 (Homo sapiens) (UniProt P10415); experiment: LTEA_HepaRG_BCL2: Life Technologies and Expression Analysis (LTEA) Assay for Bcl-2 gene using HepaRG (AID 2283475)
Method in brief: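 qRT-PCR of BCL2 transcript, normalized to three housekeeping genes (ACTB, GAPDH, POLR2A), after 48 h chemical exposure of HepaRG cells; concentrations top 100 uM with half-log dilutions, 0.5% DMSO vehicle, duplicates; changes up or down fitted relative to vehicle.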

[13] = read-out: Bcl-2 (BID) gene, BID (gene 637); experiment: LTEA_HepaRG_BID: Life Technologies and Expression Analysis (LTEA) Assay for Bcl-2 (BID) gene using HepaRG (AID 2283476)
Method in brief: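 Duplicate 48 h treatments of HepaRG cells in serum-free induction medium spanned 100 uM downward in half-log steps, 0.5% DMSO. Transcript change quantified by qRT-PCR against three housekeeping genes, fitted up or down versus DMSO.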

[14] = read-out: Caspase-3 (Homo sapiens) (UniProt P42574); experiment: LTEA_HepaRG_CASP3: Life Technologies and Expression Analysis (LTEA) Assay for cysteine-aspartic acid protease (CASP3) using HepaRG (AID 2283477)
Method in brief: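 Differentiated human HepaRG cells in serum-free induction medium were exposed 48 h to 8-point half-log concentrations from 100 uM (0.5% DMSO vehicle). CASP3 mRNA was measured by qRT-PCR, normalised to ACTB, GAPDH and POLR2A, with bidirectional fitting against DMSO.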

[15] = read-out: Cytochrome P450 (CYP24A1), CYP24A1 (gene 1591); experiment: LTEA_HepaRG_CYP24A1: Life Technologies and Expression Analysis (LTEA) Assay for Cytochrome P450 (CYP24A1) using HepaRG (AID 2283478)
Method in brief: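 Differentiated HepaRG cells, pre-cultured 48 h, were exposed in duplicate for 48 h in serum-free induction medium to 8 half-log concentrations (top 100 uM, 0.5% DMSO). CYP24A1 mRNA was quantified by TaqMan qRT-PCR, normalized to ACTB/GAPDH/POLR2A, fitted bidirectionally versus DMSO.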

[16] = read-out: Cytochrome P450 (CYP1A2), CYP1A2 (gene 1544); experiment: LTEA_HepaRG_CYP1A2: Life Technologies and Expression Analysis (LTEA) Assay for Cytochrome P450 (CYP1A2) using HepaRG (AID 2283479)
Method in brief: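 Differentiated human HepaRG cells in serum-free induction medium were exposed in duplicate for 48 h to 8-point half-log concentrations up to 100 uM in 0.5% DMSO. CYP1A2 mRNA measured by qRT-PCR, normalized to ACTB, GAPDH, POLR2A; bidirectional fit vs DMSO.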

[17] = read-out: cysteine-aspartic acid protease (CASP8), CASP8 (gene 841); experiment: LTEA_HepaRG_CASP8: Life Technologies and Expression Analysis (LTEA) Assay for cysteine-aspartic acid protease (CASP8) using HepaRG (AID 2283480)
Method in brief: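 Concentration-response in duplicate up to 100 uM (half-log steps, 0.5% DMSO) on differentiated HepaRG cultures for 48 h. Expression change of CASP8 mRNA is determined by TaqMan qRT-PCR with housekeeping-gene normalization.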

[18] = read-out: Cytochrome P450 (CYP2B6), CYP2B6 (gene 1555); experiment: LTEA_HepaRG_CYP2B6: Life Technologies and Expression Analysis (LTEA) Assay for Cytochrome P450 (CYP2B6) using HepaRG (AID 2283481)
Method in brief: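 Differentiated HepaRG cells, serum-free induction medium, exposed 48 h in duplicate to 8-point half-log concentrations from 100 uM in 0.5% DMSO. CYP2B6 mRNA by qRT-PCR, normalized to ACTB, GAPDH, POLR2A; bidirectional fit versus DMSO.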

[19] = read-out: CYP2C8 (gene 1558); experiment: LTEA_HepaRG_CYP2C8: Life Technologies and Expression Analysis (LTEA) Assay for CYP2C8 using HepaRG (AID 2283483)
Method in brief: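 This is a transcriptional endpoint in HepaRG cultures: 48 h exposure, highest concentration 100 uM. CYP2C8 mRNA is quantified by TaqMan qRT-PCR.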

[20] = read-out: Cytochrome P450 2C19 (Homo sapiens) (UniProt P33261); experiment: LTEA_HepaRG_CYP2C19: Life Technologies and Expression Analysis (LTEA) Assay for CYP2C19 using HepaRG (AID 2283482)
Method in brief: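 Differentiated human HepaRG cells were exposed for 48 h in serum-free induction medium to 8 concentrations (top 100 uM, half-log steps, 0.5% DMSO). CYP2C19 mRNA was measured by qRT-PCR, normalized to ACTB/GAPDH/POLR2A, and fitted bidirectionally against DMSO.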

Measured: AC50

Chain of Broad substrate specificity ATP-binding cassette transporter ABCG2 (Homo sapiens) (Q9UNQ0 whole entry, looked up): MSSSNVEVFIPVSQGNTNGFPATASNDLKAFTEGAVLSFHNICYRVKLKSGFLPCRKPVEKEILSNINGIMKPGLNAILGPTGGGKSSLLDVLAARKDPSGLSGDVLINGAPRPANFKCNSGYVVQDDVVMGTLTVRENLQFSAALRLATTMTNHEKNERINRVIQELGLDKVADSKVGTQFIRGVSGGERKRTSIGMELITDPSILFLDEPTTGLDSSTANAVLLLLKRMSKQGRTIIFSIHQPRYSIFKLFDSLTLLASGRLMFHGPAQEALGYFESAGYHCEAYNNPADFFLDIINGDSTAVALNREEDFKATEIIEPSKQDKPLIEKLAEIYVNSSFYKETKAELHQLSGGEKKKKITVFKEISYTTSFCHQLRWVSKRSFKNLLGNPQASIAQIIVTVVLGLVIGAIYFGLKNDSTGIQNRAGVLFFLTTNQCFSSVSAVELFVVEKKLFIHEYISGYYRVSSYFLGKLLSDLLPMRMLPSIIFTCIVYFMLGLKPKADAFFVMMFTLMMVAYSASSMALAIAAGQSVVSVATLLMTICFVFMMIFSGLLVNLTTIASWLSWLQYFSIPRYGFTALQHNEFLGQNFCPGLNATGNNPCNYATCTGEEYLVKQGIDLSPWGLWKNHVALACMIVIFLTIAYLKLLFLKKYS
Chain of Caspase-3 (Homo sapiens) (P42574 whole entry, looked up): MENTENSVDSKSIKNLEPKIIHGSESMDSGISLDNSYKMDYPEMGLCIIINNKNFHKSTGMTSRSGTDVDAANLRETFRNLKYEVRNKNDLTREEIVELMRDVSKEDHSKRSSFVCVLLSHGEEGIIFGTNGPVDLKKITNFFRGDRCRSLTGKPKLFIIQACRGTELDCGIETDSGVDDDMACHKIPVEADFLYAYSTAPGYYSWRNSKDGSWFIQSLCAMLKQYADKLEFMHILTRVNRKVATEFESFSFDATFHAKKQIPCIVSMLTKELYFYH
Chain of Apoptosis regulator Bcl-2 (Homo sapiens) (P10415 whole entry, looked up): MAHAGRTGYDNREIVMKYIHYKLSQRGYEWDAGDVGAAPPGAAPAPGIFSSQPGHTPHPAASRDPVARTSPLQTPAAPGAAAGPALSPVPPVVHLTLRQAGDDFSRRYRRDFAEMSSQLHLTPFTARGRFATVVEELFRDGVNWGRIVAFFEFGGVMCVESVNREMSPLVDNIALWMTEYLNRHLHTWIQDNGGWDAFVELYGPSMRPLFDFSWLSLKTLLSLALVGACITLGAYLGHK
Chain of Cytochrome P450 2C19 (Homo sapiens) (P33261 whole entry, looked up): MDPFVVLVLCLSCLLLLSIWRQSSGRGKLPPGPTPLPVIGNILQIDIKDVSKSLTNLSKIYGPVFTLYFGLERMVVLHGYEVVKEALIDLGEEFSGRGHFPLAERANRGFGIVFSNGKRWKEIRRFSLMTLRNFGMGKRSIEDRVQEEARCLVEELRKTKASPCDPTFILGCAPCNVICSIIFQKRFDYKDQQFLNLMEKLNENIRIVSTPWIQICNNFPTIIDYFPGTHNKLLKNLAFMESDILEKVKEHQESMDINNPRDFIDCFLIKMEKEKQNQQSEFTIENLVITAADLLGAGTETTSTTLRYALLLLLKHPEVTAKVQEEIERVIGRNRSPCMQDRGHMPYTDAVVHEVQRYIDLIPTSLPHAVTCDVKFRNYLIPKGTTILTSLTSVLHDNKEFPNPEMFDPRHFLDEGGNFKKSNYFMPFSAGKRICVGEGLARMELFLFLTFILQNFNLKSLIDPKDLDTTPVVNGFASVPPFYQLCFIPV

NNC(=O)c1ccncc1
active: [18] 10.4 µM
not listed: [20]
inactive: all other assays above

CCCc1ccccc1
inactive: all assays above

CCCCCCCCCC
active: [16] 50 µM
not listed: [12]
inactive: all other assays above

OCC(CO)(CO)CO
not listed: [12]
inactive: all other assays above

COc1cc(C(C)C)c2c(c1)S(=O)(=O)N(COc1cc(=O)n3cccc(OCCN4CCCCC4)c3n1)C2=O
active: [1] 22.3 µM | [2] 20.9 µM | [4] 19.8 µM | [5] 6.3 µM | [8] 22 µM | [9] 19.5 µM | [11] 22.6 µM | [16] 20.2 µM | [18] 22.5 µM | [20] 19.3 µM | [19] 19.9 µM
inactive: [3] | [6] | [7] | [10] | [13] | [14] | [15] | [17]

CCCCCCCCCCCCCCCCOS(=O)(=O)O
active: [9] 41.2 µM | [20] 43.1 µM
inactive: all other assays above

c1ccc(C(O[C@@H]2CCCN(CCc3ccc4c(c3)OCO4)C2)c2ccccc2)cc1
active: [1] 79.7 µM | [4] 75.9 µM | [5] 68.5 µM | [7] 80.1 µM | [8] 90.7 µM | [12] 73.2 µM | [13] 91 µM | [14] 76.7 µM | [16] 12.2 µM | [17] 78.6 µM | [18] 72 µM | [19] 77.1 µM
inactive: [2] | [3] | [6] | [9] | [10] | [11] | [15]

Cc1ccc(S(=O)(=O)NC(=O)NN2CCCCCC2)cc1
active: [5] 0.161 µM
not listed: [15] | [16] | [18] | [19] | [20]
inactive: all other assays above

c1ccc2c(c1)-c1cccc3c1c-2cc1ccccc13
active: [1] 13.8 µM | [3] 3.88 µM | [4] 15.9 µM | [8] 12.3 µM | [9] 17.2 µM | [10] 12.5 µM | [11] 13.4 µM | [12] 6 µM | [14] 13.5 µM | [16] 1.13 µM | [20] 17.2 µM | [19] 17.3 µM
inactive: [2] | [5] | [6] | [7] | [13] | [15] | [18]

c1ccc2ncccc2c1
active: [18] 50 µM | [19] 36.2 µM
inactive: all other assays above

Cc1nccn1-c1ccc(Sc2cccc(C3(C(N)=O)CCOCC3)c2)cc1
active: [1] 19.9 µM | [2] 31.2 µM | [4] 12.2 µM | [5] 5.09 µM | [8] 13.1 µM | [9] 13.4 µM | [10] 3.37 µM | [11] 11.3 µM | [12] 7.26 µM | [14] 2.48 µM | [16] 18.6 µM | [17] 28.1 µM | [18] 9.76 µM | [19] 12.6 µM
inactive: [3] | [6] | [7] | [13] | [15]

CC1(C)C(=O)N(Cl)C(=O)N1Cl
active: [16] 50 µM
inactive: all other assays above

CCCCOC(=O)c1ccccc1
active: [18] 50 µM
inactive: all other assays above
